Pf apPOL block – Pf-apPOL inhibitors, biochemical, fluorescence. Recombinant Pf-apPOL, molecular beacon fluorescence, 1.5 h. inhibition, % at 10 µM. 0.25% of 210,000 active. AID 1794808, 2022
mHTT-CaM PPI inh – mutant huntingtin-calmodulin interaction inhibitors – biochemical, AlphaScreen, primary screen. AID 1671202, 2021. inhibition, % at 15 µM. AlphaScreen His-mHTT/GST-CaM binding, luminescence. 3.6% of 190,000 active;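 note: 0% = both proteins with DMSO and 100% = one protein alone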
An asterisk follows results filed as active; . = no result shown; + = active, no number; ! = not active in a repeat. Only a selection was taken, and hits are over-represented in it overall. Cut-off read from the data, not from the text of the source: active = inhibition above about 50%; inactive = the rest.

SMILES	Pf apPOL block	mHTT-CaM PPI inh
CCN1C(=O)N(CC)C(NNC(N)=S)C1NNC(N)=S (stereo not drawn)	.	-2
COc1ccc(C2/C=C\CN(C(=O)C3CC3)[C@@H](Cc3ccccc3)C(=O)N2Cc2ccc(F)cc2)cc1 (stereo partly drawn)	-1	91*
COc1ccc(NC(=O)CN(c2cccc([N+](=O)[O-])c2)S(=O)(=O)c2ccccc2)c(OC)c1	0	24
CCOc1cc(-c2ccc(OC)c(OC)c2)cc(=O)c2c(C)oc(C)c12	10	44
O=C(Nc1nc2c(s1)CCCC2)c1ccc(-n2cccn2)nn1	0	3
CCC(=O)Nc1nc2ccccc2n1CC	-15	-2
CC1=NN(c2cccc(C(=O)O)c2)C(=O)/C1=C/c1ccc(-c2ccc(Br)cc2)o1	7	61*
O=C(Cc1ccccc1)Nc1cccc(NC(=O)Cc2ccccc2)n1	65*	-4
COc1ccccc1/C=C1\SC(=O)N(CNc2cccc(C)c2)C1=O	-1	58*
CCOc1ccccc1CN1C(=O)CCC1(C)C(=O)NC1CCCCCCC1 (stereo not drawn)	-28	8
O=C(Cc1csc(NC(=O)c2cnccn2)n1)NCCc1c[nH]c2ccccc12	-24	53*
Cc1ccccc1NC(=O)c1ccc(C)c(S(=O)(=O)Nc2cccc(C(=O)O)c2)c1	-4	-3
CCn1cc(CN2CCC(C(=O)NCc3ccc(OC)cc3)CC2)c2cc(OC)ccc21	1	20
COc1ccccc1OCC(=O)NCc1ccccn1	-8	15
CCNCCNC(=O)c1c(O)c2cc(F)cc3c2n(c1=O)C(C)CC3 (stereo not drawn)	-66	98*
Fc1ccc(NCc2ccc3c(c2)OCCO3)cc1F	2	-14
O=C(Cn1cc2c(n1)CCCCC2)Nc1c(F)cc(F)cc1Br	-4	4
CC1=CC(=O)C(C(C)C)=C/C1=N\OC(=O)c1cccs1	7	+
CC1=NN(c2ccccc2)C(=O)/C1=C/c1ccc(-c2ccc([N+](=O)[O-])cc2C)o1	-9	1
C=C(C)COc1ccc(-c2[nH]ncc2Oc2ccccc2OCC)c(O)c1	-2	66*
CCCN1C(=O)/C(=C2/SC(=N)NC2=O)c2cc(Br)ccc21	-1	5
COc1ccc(OC)c(N2C(=O)CC(Sc3nc4ccccc4s3)C2=O)c1 (stereo not drawn)	-2	51*!
COc1ccc(C(=O)Cn2c3ccccc3n3ncnc23)cc1OC	5	0
COc1ccccc1C=C1Oc2c(ccc3c2CN(c2ccc4c(c2)OCCO4)CO3)C1=O	-4	28
CN(Cc1ccccc1)C(=O)c1cc2cn(C3CC3)cc2s1	2	95*
SMILES	Pf apPOL block	mHTT-CaM PPI inh
COc1ccc(C(=O)N2CCCC2c2cc(C(C)C)on2)cc1OC (stereo not drawn)	1	-7
O=C(O)C1CC2C=CCC(C1)C2=O (stereo not drawn)	-2	.
CN=C1S/C(=C/c2ccc(C)o2)C(=O)N1C	.	-4
CCn1c(C(=O)N2CCN(Cc3ccccc3)CC2)cc2sccc21	-7	57*
CCC(=O)NCC1(c2ccccc2)CCCC1	-10	-7
NC(=O)c1cc(Br)cc2c3c([nH]c12)CCCC3	4	62*
Clc1ccc(C2=CC(c3ccc(Br)cc3)n3ncnc3N2)s1 (stereo not drawn)	-5	20
Cc1cc(C)c(C#N)c(SC/C=C/c2ccccc2)n1	4	-140
CC(Cn1cnc2ccccc21)C(=O)O (stereo not drawn)	-9	0
COc1ccc(CNC(=O)[C@@H]2CC=C[C@@H]3CCN(Cc4ccc(Cl)c(Cl)c4)C(=O)[C@@H]32)cc1	-8	94*
Cc1nc(O)c(C(c2cccc([N+](=O)[O-])c2)c2c(O)nc(C)[nH]c2=O)c(=O)[nH]1	2	3
COc1ccccc1NC(=O)c1c(NCc2ccccn2)sc2c1CCC(C)C2 (stereo not drawn)	-16	46
Cc1ccnc(N2CCC(C(=O)N3CCN(c4cccc(C(F)(F)F)c4)CC3)CC2)n1	-2	6
CC(=O)c1cccc(NC(=O)Cc2c(C)nc(SCc3cccc(Cl)c3)[nH]c2=O)c1	-5	51*
Cc1ccc(S(=O)(=O)CC(SC#N)c2ccccc2)cc1 (stereo not drawn)	-5	-12
COc1cc(OC)c(OC)cc1CN1CCN(S(=O)(=O)c2ccc(NC(C)=O)cc2)CC1	-9	9
COc1cccc(C2=NC(C)(C)NC(c3cc(Br)ccc3O)C2)c1 (stereo not drawn)	-4	100*
Cc1[nH]nc(-c2ccc(O)cc2O)c1Oc1ccccc1F	-9	42
COc1cccc(C=C2Oc3c(ccc4c3CN(c3ccc5c(c3)OCCO5)CO4)C2=O)c1OC	-3	77*
CCc1c(C)c(C#N)c2nc3ccccc3n2c1NCCCN(C)C	60*	-4
C(=Nc1ccccc1N=Cc1c[nH]c2ccccc12)c1c[nH]c2ccccc12	.	13
O=C(Nc1ccccc1)c1cc(S(=O)(=O)N2CCOCC2)c(Cl)cc1Cl	3	0
CN(C)CCNC(=O)C1CCN(Cc2cc3ccccc3n2Cc2cccc(F)c2)CC1	3	100*
COc1ccc(C2=NN(CN3C(=O)C(=O)c4ccccc43)C(c3ccccc3)C2)cc1 (stereo not drawn)	-1	2
CCCCC[C@H]1CN(Cc2ccc(OC)cc2)C(=O)[C@@H]1CC(=O)NCc1ccccc1	2	54*
SMILES	Pf apPOL block	mHTT-CaM PPI inh
COc1ccc(-n2nc(C(=O)NCC(=O)Nc3cccc(C)n3)c3ccccc3c2=O)cc1Cl	0	6
N#C/C(=C\Nc1ccccc1F)c1nc(-c2cc3ccccc3oc2=O)cs1	2	0
CC[C@H]1C(c2ccc(F)cc2)=NN(c2ccccc2)[C@@H]1CO	-6	-58
COc1cc(C(=O)NCc2cccnc2)cc(OC)c1OC	1	-2
CCc1ccc(C2=CC(c3cc(Br)ccc3F)n3nnnc3N2)cc1 (stereo not drawn)	0	-4
COc1ccc(C)cc1NS(=O)(=O)c1cccc2cccnc12	-1	-3
Cn1nnnc1SCC(=O)NCCn1nc(-c2ccc(F)cc2)ccc1=O	-4	-13
N#CC1=C(N)Oc2n[nH]c(-c3ccccn3)c2C1c1cccnc1 (stereo not drawn)	-3	29
Cc1cccc(C)c1NC(=O)c1ccco1	-6	-9
O=C(NCCCc1ccccc1)c1ccc2c(c1)NC(=O)C1CCCN21 (stereo not drawn)	4	67*
O=Cc1cc(Cc2ccccc2)cc([N+](=O)[O-])c1O	-1	100*
Cc1ccc(C2CC(C(F)(F)F)n3nc(C(=O)N4CCCC4)cc3N2)cc1 (stereo not drawn)	-5	32
CC1CCc2[nH]nc(C(=O)O)c2C1 (stereo not drawn)	-1	1
Cn1ncc(N2CCC(C(=O)NCc3cc(F)ccc3F)CC2)cc1=O	1	-9
CCNc1cc(N2CCC(CCC(=O)NCCN3CCN(C)CC3)CC2)ncn1	-1	5
CCNC(=O)OCCC12CC3CC(CC(C3)C1)C2	-6	-40
COCCn1cc2c3c(cccc31)CN(C(=O)c1ccccc1Br)CC2	-7	69*
O=C(Nc1c2c(nn1-c1ccc([N+](=O)[O-])cc1)CS(=O)(=O)C2)c1cccs1	-2	5
COc1ccc(OC)c(CNc2ccc([N+](=O)[O-])cc2C)c1	5	51*
O=C1NC(=O)N(c2ccc(Cl)cc2)C(=O)/C1=C/c1ccc(O)c(Br)c1	2	10
